Data taken from PubChem BioAssay AID652251 (National Center for Advancing Translational Sciences (NCATS), 2013).
Activity calls are given as the source filed them.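 Rule for the calls: active = lowers cyclin D1 in cells by half at 5 µM or less; inconclusive = half-effect dose above 5 µM but under 10 µM; inactive = half-effect dose of 10 µM or more.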

Test: qHTS for Inhibitors of Ubiquitin-specific Protease USP2a Using CHOP2 as the Reporter: Cyclin D1 Western Blot
Conditions: HCT116 cyclin D1 western blot
From the text: Homeostasis of cellular proteins is maintained through a combination of synthesis and degradation. The pathway that accounts for the majority of protein degradation is the ubiquitin-proteasomal pathway. Ubiquitin (Ub) is highly conserved in all cells and the generation of a multi-Ub chain typically targets proteins for degradation by the proteasome. However, ubiquitination is highly reversible and dynamic. Deubiquitination, the reverse process, is catalyzed through the action of enzymes referred to as isopeptidases or deubiquitinating enzymes (DUBs). This group of enzymes is collectively responsible for maintaining adequate pools of free ubiquitin and regulating the ubiquitination status of cellular proteins. The class of DUBs referred to as the ubiquitin-specific proteases (USP) family functions endoproteolytically to cleave Ub chains from a wide range of protein substrates. USP2a deubiquitinates fatty acid synthase (FASN) which has recently been identified as an emerging oncology target. […] To further visualize and quantitate the effect of compounds on cell proliferation, a colony forming or clonogenic assay was performed in 6-well plates using HCT116 cells. […] The colonies were visualized on the Typhoon imager (GE) using Cy5 detection, and quantitated with the associated software. […]
. […] Protein levels were quantified using ImageJ.

Structure (SMILES)	Potency
Cc1ccc(S(=O)(=O)Nc2cc(C(F)(F)F)ccc2C(=O)Nc2nc(-c3ccccc3)cs2)cc1	970 nM (active)
